# Screening data (PubChem BioAssay)
# CYP2C19 inh: human CYP2C19 inhibition; inhibition, % at 5 µM; P33261; 96,000 tested, 21% active; AID 778; CYP2C19 Supersomes, luciferin-H EGE luminescence, 30 min;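 active means CYP2C19 inhibition above a set limit at 5 µM in the primary screen, cut at about 50% in these data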;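 further: plate controls were negative control wells for no effect and 2.5 mM tranylcypromine positive control for full effect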
# Target sequence (P33261 whole entry, looked up): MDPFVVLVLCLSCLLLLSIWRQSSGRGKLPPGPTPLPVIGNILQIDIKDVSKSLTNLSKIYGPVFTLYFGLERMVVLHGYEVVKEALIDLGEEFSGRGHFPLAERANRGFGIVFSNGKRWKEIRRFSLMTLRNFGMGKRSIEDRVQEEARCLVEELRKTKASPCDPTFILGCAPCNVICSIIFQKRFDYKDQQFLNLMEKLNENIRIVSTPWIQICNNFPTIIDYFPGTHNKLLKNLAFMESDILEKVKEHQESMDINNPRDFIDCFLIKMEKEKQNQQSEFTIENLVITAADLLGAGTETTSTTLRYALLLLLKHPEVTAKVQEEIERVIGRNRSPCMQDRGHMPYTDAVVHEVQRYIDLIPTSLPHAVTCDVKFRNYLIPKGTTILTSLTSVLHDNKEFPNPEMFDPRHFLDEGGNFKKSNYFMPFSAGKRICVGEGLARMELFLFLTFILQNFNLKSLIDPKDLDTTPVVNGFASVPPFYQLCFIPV
# Cav3 T inh: blocks human Cav3.2 T-type calcium channel. Cav3.2-expressing cells, Fluo-4 calcium fluorescence FDSS; active compounds read low. B-score at 10 µM. 100,000 tested, 4% active;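 active means single-dose well whose peak fluorescence ratio is a statistical outlier from its plate by either plate-standardised score or position-corrected B-score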
# CYP2C9 activ: increases human cytochrome P450 2C9 activity; AID 1024; activation factor at 5 µM; 96,000 tested, 1.4% active; P11712; recombinant CYP2C9, luciferin-H conversion, luminescence; active compounds read high; factor 1 = untreated enzyme, 0 = blocked;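 active means activation factor of 2 or more for CYP2C9 at a 5 µM dose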;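 further: 0 = sulfaphenazole-blocked wells and 1 = vehicle-only wells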
# CYP2C9 inh: human CYP2C9 inhibition; CYP2C9 Supersomes, luciferin-H conversion, luminescence; inhibition, % at 5 µM; 96,000 tested, 20% active; AID 777;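 active means blocking of liver enzyme CYP2C9 beyond about 50% at 5 µM, limit read from the data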
# CYP2C19 activ: cytochrome P450 2C19 (human) activation | 96,000 tested, under 10 active | P33261 | activation factor at 5 µM | AID 1025 | recombinant CYP2C19, luciferin-H EGE luminescence; active compounds read high; 0 = fully inhibited enzyme, 1 = untreated enzyme;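 active means activation factor of at least 2 at 5 µM in the primary screen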;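 further: 0 = wells with 2.5 mM tranylcypromine and 1 = vehicle-only wells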
# Numbers without * were called inactive; · = no result given. Shown are actives, neighbours in structure and some others; about 27% of the full set was active somewhere.
SMILES,CYP2C19 inh,Cav3 T inh,CYP2C9 activ,CYP2C9 inh,CYP2C19 activ
Cc1ccc(C2CC(=O)N3CN(c4ccc(Br)cc4)CSC3=C2C#N)o1 (centres undefined),90*,-4,0,98*,0.1
COc1ccc(C(=O)OC(C(=O)c2ccccc2)c2ccccc2)cc1 (centres undefined),58*,-3.6,0.2,78*,0.4
Cc1ccc(OCC(=O)N2CCCCC2)c(Br)c1,85*,0.35,1.1,-9,0.1
COCc1[nH]nc2c1C(c1sccc1C)C(C#N)=C(N)O2 (centres undefined),30,0.32,1,3,0.7
CCOc1ccc(NC(=O)CCNS(=O)(=O)c2ccc(Br)s2)cc1,7,-0.0032,1.4,-41,0.9
COc1cc(/C=C2/C(=N)N3OC(C)=CC3=NC2=O)ccc1OCCOc1ccc(C)cc1,10,-0.041,0.9,13,0.9
Cc1nnsc1C(=O)NNS(=O)(=O)c1ccccc1,-13,0.069,1,4,1.1
CCOC(=O)N1CCN(C(=O)CN(c2cc(Cl)ccc2OC)S(=O)(=O)c2ccccc2)CC1,24,0.071,0.4,65*,0.8
O=c1cc(Cl)[nH]c(=O)n1CCNc1ncc(C(F)(F)F)cc1Cl,68*,-0.99,0,100*,0.3
O=C(O)CSc1nc2ccccc2o1,-25,·,1.2,-20,1.3
O=C(CCOc1ccccc1)Nc1ccccc1,62*,-0.0083,0.9,14,0.4
CCOC(=O)c1c(NC(=O)Cn2nnc(-c3ccc(Cl)cc3)n2)sc(CC)c1C,15,-1,0.3,74*,0.9
CCOC(=O)C1CCCN(c2c(Nc3cccc(C)c3)c(=O)c2=O)C1 (centres undefined),38,2.7,0.5,52*,0.6
COc1cc(C(=O)OCC(=O)Nc2c(F)c(F)c(F)c(F)c2F)cc(OC)c1OC,78*,0.35,0.6,35,0.2
O=C(NCc1ccco1)C1CC(c2cc(C(F)(F)F)cc(C(F)(F)F)c2)=NO1 (centres undefined),·,-0.37,·,·,·
O=C(CCCCn1c(=O)c2ccccc2n(CC(=O)NC2CCCC2)c1=O)NCc1ccco1,18,0.12,0.4,62*,0.8
Cn1c(SC/C=C/c2ccccc2)nnc1-c1cnccn1,23,-1.2,0.9,5,0.8
CCOC(=O)C1=C(C)NC(C)=C(C(=O)OCC)C1C(=O)OCC(=O)NC(C)C,84*,-0.24,0.2,85*,0.2
CCN1C(=O)N[C@H](c2ccccc2)C(C(C)=O)=C1C,·,0.96,·,·,·
O=C(O)CCC(=O)N1CCN(c2ccc(C(=O)c3ccc(F)cc3)cc2)CC1,3,0.99,1.1,-6,1
Cc1ccc(S(=O)(=O)NCCOc2nc(N3CCOCC3)nc(N3CCOCC3)n2)cc1,24,0.32,0.6,36,0.8
CSC1=NC2(CCCCC2)C2=C(CCCC2)N1,-7,0.33,1,-2,1.1
COC(=O)c1ccc(OC)c(CSc2nnc(COc3ccccc3)o2)c1,38,-4,0.6,38,0.6
O=C(CCC1COc2ccccc2O1)NCc1ccco1 (centres undefined),17,0.83,0.8,19,0.8
Cc1cccc(C2(c3cccc(C)c3)OC(=O)c3ccccc32)c1,47,-3.6,0.4,62*,0.5
SMILES,CYP2C19 inh,Cav3 T inh,CYP2C9 activ,CYP2C9 inh,CYP2C19 activ
O=C(CSc1nccc(=O)[nH]1)N1CCc2ccccc2C1,12,-0.025,0.8,17,0.9
Cc1ccc(C2C(C(=O)c3sc(C)nc3C)=C(O)C(=O)N2CCN2CCOCC2)o1 (centres undefined),-3,0.0049,0.8,22,1
O=C(NCc1cccc(Cl)c1)c1ccco1,57*,0.049,0.9,14,0.4
CCOC(=O)CN1C=C(c2ccc3ccccc3n2)C(C[N+](=O)[O-])c2ccccc21 (centres undefined),72*,-4.9*,0.1,92*,0.3
CC(=O)Nc1ccc(Oc2nc(C)cc(C)n2)cc1,8,·,1,3,0.9
CCN(CC)CC(C)OC(=O)c1cc(OC)c(OC)c(OC)c1 (centres undefined),-8,·,1,5,1.1
COc1ccc(N2CCN(C(=O)CN(c3ccccc3)S(C)(=O)=O)CC2)cc1,2,0.21,0.9,12,1
C(=N\N1CCN(C2c3ccccc3-c3ccccc32)CC1)/c1ccccn1,7,-1.9,0.7,27,0.9
CC(=O)Nc1ccc(SCC(=O)OCC(=O)NC(=O)NCc2ccco2)cc1,20,·,0.3,66*,0.8
COc1cccc(C2C(C(=O)Nc3nc4ccccc4s3)=C(C)NC3=C2C(=O)CC(C)(C)C3)c1OC (centres undefined),7,·,0.9,6,0.9
CCn1cc(C(=O)NCCN(C)CCc2ccccc2)c(=O)c2cc(S(=O)(=O)N(C)C)ccc21,37,1.7,0.3,75*,0.6
COc1cccc(C(=O)NC2CCN(C(=O)N3c4ccccc4Sc4ccccc43)CC2)c1,-4,-3.9*,0.5,46,1
COCCn1c(C)cc(C(=O)CSc2n[nH]c(N)n2)c1C,8,-0.29,1.9,-86,0.9
Cc1nc(SCC(=O)c2ccc(Cl)cc2)c([N+](=O)[O-])[nH]1,53*,0.12,0.5,48,0.5
COC(=O)c1[nH]c2cc(OC)c(OC)cc2c1NC(=O)c1cccc(OC)c1,6,1.1,0.4,59*,0.9
COc1cccc(NC(=O)c2ccc(CN3CCN(c4ccccc4)CC3)cc2)c1,14,-5.4*,0.7,30,0.9
CCCNC(=O)CN(c1ccc(F)cc1)S(=O)(=O)c1ccc2c(c1)OCCO2,81*,0.15,0.2,85*,0.2
CCCCCCCn1c(=N)n(CC(=O)c2ccco2)c2ccccc21,7,-2.6*,1,4,0.9
CSc1ccccc1NC(=O)CSCc1ccc(Br)cc1,17,·,0.9,13,0.8
O=C(O)CCc1ncc(C(F)(F)F)cc1Cl,-3,0.18,1,1,1
O=C(c1cccc(Cl)c1)N1CCN(Cc2ccncc2)CC1,·,0.71,·,·,·
O=C(NC(C(=O)N/N=C/c1ccccc1)c1n[nH]c(=O)c2ccccc12)c1ccccc1 (centres undefined),37,·,0.5,52*,0.6
CN(C)/C=C(/C(=O)c1ccc(Cl)cc1)S(=O)(=O)c1ccc(Cl)cc1,62*,·,1,-4,0.4
CC1CCN(C(=O)Cn2nc(C(F)(F)F)c3c2CCCC3)CC1,15,0.015,1,-4,0.8
Cn1c(=O)c(C(=O)CN2CCCc3ccccc32)c(N)n(Cc2ccccc2)c1=O,87*,-4.1*,0.1,93*,0.1
COc1cc2[nH]c(=O)n(CCCCCC(=O)NCCc3c[nH]c4ccccc34)c(=O)c2cc1OC,64*,0.39,0.3,67*,0.4
O=C(N/C(=C\c1cccc([N+](=O)[O-])c1)C(=O)N1CCCCC1)c1cccs1,-7,0.82,1,0,1.1
C#CCOCCOCCOCCNc1nc(N2CCOCC2)nc(N2CCN(C(=O)[C@H](CCC(=O)O)n3cc(C(N)[C@H](C)CC)nn3)CC2)n1 (some centres undefined),·,-0.22,·,·,·
COc1ccc(Cl)cc1NC(=O)CN1CCC(n2nnc3cc(F)ccc32)CC1,76*,0.49,0.8,19,0.2
COC(=O)c1coc(-c2ccc(C)cc2)c1C(=O)OC,79*,-1.5,0.4,59*,0.2
